Reference: PubChem BioAssay (NCATS)
“And” between values parts separate entries of the source, which are not always exact repeats. Equal values may be shown once. Inconclusive results are not listed. A call without a number means that no potency is given here. Where a structure was tested more than once in an assay, its records may differ in their call. The source made the active and inactive calls. Unless noted, calls follow the shape of the dose curve; as a rule, active = well fitted curve in the direction sought with a large enough effect; inconclusive = small, poorly fitted or top-dose-only effect, or another doubt; inactive = no such curve, though single readings can be large; an effect the other way counts as inactive or inconclusive.

Tests used:
[1] = biological target: Protein phosphatase 1D (Homo sapiens) (UniProt O15297); assay: RapidFire Mass Spectrometry qHTS Assay for Modulators of WT P53-Induced Phosphatase 1 (WIP1) (AID 1347424);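 also: amount of dephosphorylated VEPPL-S-QETFS peptide product formed by WIP1; series mostly up to about 63 µM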
Sequence of Protein phosphatase 1D (Homo sapiens) (O15297 whole entry, looked up): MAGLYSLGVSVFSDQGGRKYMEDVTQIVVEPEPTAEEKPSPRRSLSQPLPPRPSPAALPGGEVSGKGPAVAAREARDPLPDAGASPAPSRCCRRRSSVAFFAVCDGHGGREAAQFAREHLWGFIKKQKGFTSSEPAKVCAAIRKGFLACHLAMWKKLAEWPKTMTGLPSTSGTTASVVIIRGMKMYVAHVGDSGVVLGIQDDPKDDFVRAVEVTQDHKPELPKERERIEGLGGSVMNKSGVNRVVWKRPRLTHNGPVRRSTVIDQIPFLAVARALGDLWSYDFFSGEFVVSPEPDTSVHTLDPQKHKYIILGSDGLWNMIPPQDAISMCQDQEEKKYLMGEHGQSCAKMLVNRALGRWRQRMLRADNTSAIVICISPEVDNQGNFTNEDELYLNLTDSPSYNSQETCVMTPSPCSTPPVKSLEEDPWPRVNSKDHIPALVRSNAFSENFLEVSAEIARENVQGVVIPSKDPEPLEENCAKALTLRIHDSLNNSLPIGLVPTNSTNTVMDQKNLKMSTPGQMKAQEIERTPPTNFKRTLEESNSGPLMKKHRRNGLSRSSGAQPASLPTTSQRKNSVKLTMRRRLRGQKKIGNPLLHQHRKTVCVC
Method in brief: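 WIP1 (10 nM final) was preincubated 1 h at room temperature with compounds in Tris-HCl pH 7.5, 30 mM MgCl2, TCEP, EGTA, BSA; 2 uM VEPPL-pS-QETFS phosphopeptide was added for 5 min, quenched with formic acid, and dephosphorylated product quantified by RapidFire MS.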

[2] = biological target: Protein phosphatase 1D (Homo sapiens) (UniProt O15297); assay: Rhodamine-PBP qHTS Assay for Modulators of WT P53-Induced Phosphatase 1 (WIP1) (AID 1347425)
Method in brief: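 Steps: enzyme with Rh-PBP sensor and compounds, room-temperature incubation of 1 hr, baseline read, addition of VEPPL-pS-QETFS (10 uM final), kinetic fluorescence reads at 525/598 nm. Activity equals final minus baseline signal.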

[3] = Primary qHTS for small molecule stabilizers of the endoplasmic reticulum resident proteome: Secreted ER Calcium Modulated Protein (SERCaMP) assay (AID 1508630); also: potency is read from the fitted curve at half-maximal effect
Method in brief: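 GLuc-SERCaMP-expressing SH-SY5Y cells, pretreated 16 h with compound, are challenged with thapsigargin to empty ER calcium stores; after 4 h, coelenterazine is added directly to the medium and luminescence is imaged.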

[4] = biological target: Cytochrome P450 2D6 (Homo sapiens) (UniProt P10635); assay: Cytochrome P450 family 2 subfamily D member 6 (CYP2D6) small molecule antagonists: luciferase biochemical (cell-free) qHTS assay (AID 1645840; active = well fitted curve in the direction sought with a large enough effect in the repeat runs; an effect the other way counts as inactive or inconclusive; also: nearly all actives have a fitted effect of over 55% in size; also: potency is read from the fitted curve at half-maximal effect)
Sequence of Cytochrome P450 2D6 (Homo sapiens) (P10635 whole entry, looked up): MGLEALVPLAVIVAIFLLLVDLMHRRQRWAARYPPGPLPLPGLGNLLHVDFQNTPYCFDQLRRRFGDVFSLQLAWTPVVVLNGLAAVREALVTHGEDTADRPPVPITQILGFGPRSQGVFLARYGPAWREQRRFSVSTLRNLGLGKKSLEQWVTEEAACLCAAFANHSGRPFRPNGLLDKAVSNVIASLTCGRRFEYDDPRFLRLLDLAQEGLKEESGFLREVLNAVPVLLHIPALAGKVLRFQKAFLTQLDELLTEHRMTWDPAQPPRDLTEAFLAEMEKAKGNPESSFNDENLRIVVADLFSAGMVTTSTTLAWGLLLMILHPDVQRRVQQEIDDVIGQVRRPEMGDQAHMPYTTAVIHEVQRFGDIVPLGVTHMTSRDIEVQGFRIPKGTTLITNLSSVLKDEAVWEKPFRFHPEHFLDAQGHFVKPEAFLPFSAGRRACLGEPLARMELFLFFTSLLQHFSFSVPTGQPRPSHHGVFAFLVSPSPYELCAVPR
Method in brief: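 P450-Glo luminescent screen: recombinant CYP2D6 enzyme–proluciferin substrate mix preincubated with compound 10 min at room temperature, then NADPH regeneration added for 1 h at room temperature. Detection reagent added for 20 min; luciferin light read as relative luminescence units.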

[5] = biological target: Cytochrome P450 2C9 (Homo sapiens) (UniProt P11712); assay: Cytochrome P450 family 2 subfamily C member 9 (CYP2C9) small molecule antagonists: luciferase biochemical (cell-free) qHTS assay (AID 1645842; active = well fitted curve in the direction sought with a large enough effect in the repeat runs; an effect the other way counts as inactive or inconclusive; also: nearly all actives have a fitted effect of over 55% in size; also: potency is read from the fitted curve at half-maximal effect)
Sequence of Cytochrome P450 2C9 (Homo sapiens) (P11712 whole entry, looked up): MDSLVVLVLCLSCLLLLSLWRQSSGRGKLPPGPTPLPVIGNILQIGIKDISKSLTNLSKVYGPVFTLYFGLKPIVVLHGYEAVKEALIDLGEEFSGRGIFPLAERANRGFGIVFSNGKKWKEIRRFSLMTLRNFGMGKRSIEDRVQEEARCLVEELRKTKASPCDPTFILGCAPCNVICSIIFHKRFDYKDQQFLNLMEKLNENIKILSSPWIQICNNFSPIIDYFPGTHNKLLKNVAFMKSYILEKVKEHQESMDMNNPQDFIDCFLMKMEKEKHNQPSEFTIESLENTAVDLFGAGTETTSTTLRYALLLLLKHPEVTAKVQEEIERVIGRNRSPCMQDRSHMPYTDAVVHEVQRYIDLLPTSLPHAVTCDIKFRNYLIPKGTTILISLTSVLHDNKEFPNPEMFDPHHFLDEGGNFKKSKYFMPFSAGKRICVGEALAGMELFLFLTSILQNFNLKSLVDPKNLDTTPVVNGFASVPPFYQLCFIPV
Method in brief: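 Luminescence, after 20 min with luciferin detection reagent, reflected CYP2C9 turnover during a 1 h NADPH-driven reaction at 37C. Enzyme-substrate mix contained 0.4% bovine serum albumin and was preincubated with compound 10 min at room temperature.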

[6] = Primary qHTS for inhibitors of La Crosse Virus (LACV) - induced cell death in SH-SY5Y cells (AID 1508616);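 also: top concentration of the series differs between compounds; higher means more rescue of cells from virus-induced death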
Method in brief: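 SH-SY5Y cells (6000/well) plated 24 h, then given compounds by pin transfer and LACV at 0.01 MOI for 6 days at 37C. Viability measured by ATPLite luminescence, normalized to infected DMSO and uninfected DMSO.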

[7] = A High-Content qHTS Against Drug Library for the Identification of Small Molecules that Inhibit DYT1 Early Onset Primary Dystonia-Associated Cell Pathology (AID 1645839; calls by dose curve; also: series mostly up to about 46 µM)
Method in brief: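 Readout: %pathology, the punctate EGFP-TorsinA distribution from imaging, as the primary channel and cell count as the toxicity counterscreen. HEK293 Flp-In cells expressing delE TorsinA were induced with tetracycline and treated with compound for 48 h.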

[8] = biological target: Calcium and integrin-binding protein 1 (Homo sapiens) (UniProt Q99828); assay: Primary qHTS for Identification of Calcium Integrin Binding Protein 1 (CIB1) Competitor (AID 1508620);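 also: GST tagged CIB1 binding a fluorescein labelled alphaIIb integrin peptide tracer; top concentration of the series differs between compounds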
Sequence of Calcium and integrin-binding protein 1 (Homo sapiens) (Q99828 whole entry, looked up): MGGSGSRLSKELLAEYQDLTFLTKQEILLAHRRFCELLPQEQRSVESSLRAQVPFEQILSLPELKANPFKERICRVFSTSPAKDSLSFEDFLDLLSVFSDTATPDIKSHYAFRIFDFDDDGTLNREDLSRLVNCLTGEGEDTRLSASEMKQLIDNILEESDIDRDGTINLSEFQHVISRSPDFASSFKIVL
Method in brief: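 Fluorescence polarization competition: CIB1-GST (1 uM final) preincubated with compound 15 min at room temperature, then FITC-labeled alphaIIb peptide (100 nM final) added for another 15 min. Polarization read at Ex 480/Em 540.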

[9] = Confirmatory qHTS for small molecule stabilizers of the endoplasmic reticulum resident proteome: Secreted ER Calcium Modulated Protein (SERCaMP) assay (AID 1508628); also: potency is read from the fitted curve at half-maximal effect; nearly all actives have a fitted effect of over 40% in size
Method in brief: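 SH-SY5Y cells stably expressing GLuc-SERCaMP, treated 16 h with compound (primary 1.53, 7.67, 38.3 uM; confirmation 11 concentrations, up to 76.6 uM), then 100 nM thapsigargin for 4 h. Secreted Gaussia luciferase in medium read by coelenterazine luminescence.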

[10] = Cell Viability qHTS for small molecule stabilizers of the endoplasmic reticulum resident proteome (AID 1508629); conditions: cell viability counter-screen, 100 nM thapsigargin for final 4 h;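 also: human SH-SY5Y neuroblastoma cells carrying the GLuc-SERCaMP reporter; compound exposure about 46 h in total before the viability read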

| Structure (SMILES) | outcome [1] | outcome [2] | Potency [3] | Potency [4] | Potency [5] | Potency [6] | Potency [7] | outcome [8] | Potency [9] | max response [10] |
| --- | --- | --- | --- | --- | --- | --- | --- | --- | --- | --- |
| CCc1c2c(nc3ccc(OC(=O)N4CCC(N5CCCCC5)CC4)cc13)-c1cc3c(c(=O)n1C2)COC(=O)[C@]3(O)CC | inactive | inactive | inactive | inactive | inactive |  |  |  |  |  |
| CN1CCN(c2c(F)cc3c(=O)c(C(=O)O)cn(CCF)c3c2F)CC1 | inactive | inactive |  | inactive | inactive | inactive | inactive |  |  |  |
| N=C(N)c1ccc(OCCCCCOc2ccc(C(=N)N)cc2)cc1 | inactive | inactive |  | inactive |  |  | inactive | inactive |  |  |
| CCn1cc(C(=O)O)c(=O)c2cc(F)c(N3CCN(C)CC3)cc21 | inactive | inactive |  |  |  | inactive | inactive |  |  |  |
| C[C@@H](NCCCc1cccc(C(F)(F)F)c1)c1cccc2ccccc12 | inactive | inactive | inactive | 30.9 nM (active) and 19 nM (active) | 26.8 µM (active) |  |  | inactive |  |  |
| CO[C@@H]1[C@@H](OC(N)=O)[C@@H](O)[C@H](Oc2ccc3c(O)c(NC(=O)c4ccc(O)c(CC=C(C)C)c4)c(=O)oc3c2C)OC1(C)C |  | inactive | 31.6 µM (active) and inactive | inactive | 3.09 µM (active) | inactive | inactive | inactive | 35.5 µM (active) | 49.1% (inactive) |
| C1CCC(C(CC2CCCCN2)C2CCCCC2)CC1 (stereo unspecified) | inactive | inactive |  | 0.138 µM (active) |  | inactive |  | inactive |  |  |
| CC1=CC(=O)c2ccccc2C1=O | inactive | inactive | inactive | 15.5 µM (active) |  |  |  | inactive |  |  |
| Cc1cccc(N(C)C(=S)Oc2ccc3ccccc3c2)c1 | inactive | inactive |  |  | 11 µM (active) | inactive | inactive | inactive |  |  |
| C[C@@H]1C[C@H]2[C@@H]3CCC4=CC(=O)C=C[C@]4(C)[C@@]3(Cl)[C@@H](O)C[C@]2(C)[C@@]1(OC(=O)c1ccco1)C(=O)CCl | inactive | inactive |  | 2.45 µM (active) | 4.36 µM (active) |  |  | inactive |  |  |
| CN(C)CCc1c[nH]c2ccc(C[C@H]3COC(=O)N3)cc12 | inactive | inactive |  | inactive | inactive | inactive | inactive | inactive |  |  |
| O=C(N[C@H](CO)[C@H](O)c1ccc([N+](=O)[O-])cc1)C(Cl)Cl | inactive | inactive | inactive |  |  |  |  | inactive |  |  |
| O=C(O)c1cn(C2CC2)c2cc(N3CCNCC3)c(F)cc2c1=O | inactive | inactive |  |  |  |  | inactive |  |  |  |
| O=C(O)CCn1c2c(c3ccccc31)C[C@H](NS(=O)(=O)c1ccc(F)cc1)CC2 | inactive | inactive |  | inactive | 17.4 µM (active) |  | inactive |  |  |  |
| O=C(O)c1cccnc1 | inactive | inactive | inactive | inactive |  |  | inactive | inactive |  |  |
